Source: PubChem BioAssay AID1069 (NMMLSC, 2008)
Calls of active or inactive are those of the source.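 The calls were made as follows: active = high combined rank on largest and smallest cell-count-weighted shift across three tests, rank score above 45, floors 50 and 25 (some results past the limit were not filed as active); inactive = the rest.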

Assay: activators of LNCaP cell differentiation, retest, confirmation, side scatter shift, flow cytometry (AID 1069);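 also: LNCaP human prostate cancer cells in low-serum medium with charcoal-stripped FBS; percent of cells with raised granularity gated so DMSO controls show 10%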
Conditions: 4 d, stronger effect = higher value

SMILES | side scatter shift (at 100 µM) | side scatter shift (side scatter shift, at 10 µM) [%]
CCC(=O)N(Cc1ccco1)c1nc(-c2cc(OC)ccc2OC)cs1 | 13.2% (inactive) | 9.2
CCOC(=O)N1CCN(CC(=O)Nc2cc(C)nn2-c2nc3ccccc3s2)CC1 | 19.3% (inactive) | 2.6
CC(=O)Nc1cc(C(=O)N2CCOCC2)ccc1S(=O)(=O)c1ccc(C)cc1 | 11.4% (inactive) | 2.95
COc1cc(C(=O)NCc2nnc(SCC(=O)NCc3ccccc3)o2)cc(OC)c1OC | 9.6% (inactive) | 7.7
Cc1ccccc1-c1nc(CN2CCC(C(=O)N3CCN(c4ccccn4)CC3)CC2)c(C)o1 | 24.7% (inactive) | 12.9
CCc1ccc(-c2nc(CN3CCC(C(=O)NCc4ccccc4OC)CC3)c(C)o2)cc1 | 12.2% (inactive) | 14.5
CCn1c(=O)cc(SCC(=O)N2CCN(C3CCCCC3)CC2)c2ccccc21 | 16.7% (inactive) | 6.55
CCN1CCCC1CNC(=O)c1cc2c(-c3cccc(OC)c3)nn(C)c2s1 (stereo unspecified) | 40% (inactive) | 12.8
Cc1ccc(-c2noc(CCC(=O)NCCCN3CCN(c4cccc(Cl)c4)CC3)n2)cc1 | 31.8% (inactive) | 11.5
Cc1ccc2[nH]c(=O)c3cc(C(=O)N(C)Cc4ccco4)sc3c2c1 | 4.2% (inactive) | 11.1
CC(C)CCNC(=O)C1CCN(c2nc3ccccc3o2)CC1 | 28.8% (inactive) | 7.65
CCN(CCNC(=O)C1CCN(Cc2nc(-c3ccc(Cl)cc3)oc2C)CC1)c1ccccc1 | 25% (inactive) | 26.4
Cc1cc(NC(=O)CSc2nnc(C3CC3)n2C)no1 | 11.6% (inactive) | 9.3
